Screen size: about 5,500 compounds; about 2,000 (36%) were called active. Inconclusive results (about 18%) are left out. No stated cut-off is given here; in the data, active means normalized growth mostly below about 0.91 (no sharp cut-off); inconclusive means no clear call, values can overlap the other calls; inactive means mostly above about 0.92. The list shows a part of the results.
Test: chemical genetic growth profiling, strain panel (AID 1159580);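 further: tested at 20 µM; growth read once vehicle control cultures reached saturation at 30 °C; 1 = growth at the plate median or of vehicle wells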
Conditions: growth OD

Measured: normalized growth

Cc1[nH]c2ccccc2c1CN(C)C
inactive: S. cerevisiae deletion strains, locus YJR075W, strain HOC1, stronger effect = lower value 1.03 | S. cerevisiae deletion strains, locus YKL009W, strain mrt4, stronger effect = lower value 0.974 | S. cerevisiae deletion strains, locus YKL068W, stronger effect = lower value 1.01 | S. cerevisiae deletion strains, locus YKL085W, strain MDH1 (second series), stronger effect = lower value 0.997 | S. cerevisiae deletion strains, locus YKL085W, strain MDH1, stronger effect = lower value 0.997 | S. cerevisiae deletion strains, locus YKL160W, strain elf1, stronger effect = lower value 1.01 | S. cerevisiae deletion strains, locus YKL190W, strain CNB1, stronger effect = lower value 1.02 | S. cerevisiae deletion strains, locus YKR001C, strain vps1, stronger effect = lower value 1.01 | S. cerevisiae deletion strains, locus YKR026C, strain gcn3, stronger effect = lower value 1.02 | S. cerevisiae deletion strains, locus YKR091W, strain srl3, stronger effect = lower value 1.01 | S. cerevisiae deletion strains, locus YLL001W, strain dnm1, stronger effect = lower value 1.01 | S. cerevisiae deletion strains, locus YLL026W, stronger effect = lower value 1.02 | S. cerevisiae deletion strains, locus YLL041C, strain sdh2, stronger effect = lower value 1.01 | S. cerevisiae deletion strains, locus YLR027C, strain aat2, stronger effect = lower value 1.01 | S. cerevisiae deletion strains, locus YLR039C, strain RIC1, stronger effect = lower value 1.1 | S. cerevisiae deletion strains, locus YLR058C, strain SHM2, stronger effect = lower value 1.03 | S. cerevisiae deletion strains, locus YLR102C, strain apc9, stronger effect = lower value 1 | S. cerevisiae deletion strains, locus YLR113W, strain HOG1, stronger effect = lower value 1 | S. cerevisiae deletion strains, locus YLR221C, strain rsa3, stronger effect = lower value 1.01 | S. cerevisiae deletion strains, locus YLR258W, strain gsy2, stronger effect = lower value 1 | S. cerevisiae deletion strains, locus YLR262C, strain YPT6 (second series), stronger effect = lower value 1.01 | S. cerevisiae deletion strains, locus YLR262C, strain YPT6, stronger effect = lower value 1.05 | S. cerevisiae deletion strains, locus YLR268W, strain sec22, stronger effect = lower value 0.979 | S. cerevisiae deletion strains, locus YLR320W, strain mms22, stronger effect = lower value 1.04 | S. cerevisiae deletion strains, locus YLR330W, strain CHS5, stronger effect = lower value 1 | S. cerevisiae deletion strains, locus YLR342W, strain FKS1 (second series), stronger effect = lower value 1.02 | S. cerevisiae deletion strains, locus YLR342W, strain FKS1, stronger effect = lower value 1.01 | S. cerevisiae deletion strains, locus YLR357W, strain rsc2, stronger effect = lower value 1 | S. cerevisiae deletion strains, locus YLR370C, strain arc18, stronger effect = lower value 1.03 | S. cerevisiae deletion strains, locus YLR371W, strain rom2, stronger effect = lower value 1.01 | S. cerevisiae deletion strains, locus YLR384C, strain iki3, stronger effect = lower value 1.03 | S. cerevisiae deletion strains, locus YLR418C, strain cdc73, stronger effect = lower value 0.983 | S. cerevisiae deletion strains, locus YML016C, strain PPZ1, stronger effect = lower value 0.996 | S. cerevisiae deletion strains, locus YML032C, strain rad52, stronger effect = lower value 0.981 | S. cerevisiae deletion strains, locus YML120C, strain ndi1, stronger effect = lower value 1.01 | S. cerevisiae deletion strains, locus YML124C, strain tub3, stronger effect = lower value 0.991 | S. cerevisiae deletion strains, locus YMR058W, strain fet3, stronger effect = lower value 1.02 | S. cerevisiae deletion strains, locus YMR078C, strain ctf18, stronger effect = lower value 0.991 | S. cerevisiae deletion strains, locus YMR125W, strain sto1, stronger effect = lower value 1.01 | S. cerevisiae deletion strains, locus YMR129W, stronger effect = lower value 1.02 | S. cerevisiae deletion strains, locus YMR205C, strain PFK2, stronger effect = lower value 1.06 | S. cerevisiae deletion strains, locus YMR223W, strain ubp8, stronger effect = lower value 0.977 | S. cerevisiae deletion strains, locus YMR231W, strain pep5, stronger effect = lower value 1.02 | S. cerevisiae deletion strains, locus YMR263W, strain SAP30, stronger effect = lower value 1.02 | S. cerevisiae deletion strains, locus YMR307W, strain GAS1, stronger effect = lower value 1.15 | S. cerevisiae deletion strains, locus YNL067W, strain RPL9B, stronger effect = lower value 1.02 | S. cerevisiae deletion strains, locus YNL071W, strain lat1, stronger effect = lower value 1.01 | S. cerevisiae deletion strains, locus YNL128W, strain TEP1, stronger effect = lower value 1 | S. cerevisiae deletion strains, locus YNL183C, strain NPR1, stronger effect = lower value 0.94 | S. cerevisiae deletion strains, locus YNL209W, strain ssb2, stronger effect = lower value 1.04 | S. cerevisiae deletion strains, locus YNL233W, strain BNI4, stronger effect = lower value 1.05 | S. cerevisiae deletion strains, locus YNL248C, strain rpa49, stronger effect = lower value 1.02 | S. cerevisiae deletion strains, locus YNL250W, strain rad50, stronger effect = lower value 0.98 | S. cerevisiae deletion strains, locus YNL271C, strain bni1, stronger effect = lower value 0.995 | S. cerevisiae deletion strains, locus YNL298W, strain CLA4, stronger effect = lower value 0.985 | S. cerevisiae deletion strains, locus YNL307C, strain MCK1, stronger effect = lower value 1 | S. cerevisiae deletion strains, locus YNL322C, strain KRE1 (second series), stronger effect = lower value 1.02 | S. cerevisiae deletion strains, locus YNR049C, strain mso1, stronger effect = lower value 1.03 | S. cerevisiae deletion strains, locus YNR052C, strain pop2, stronger effect = lower value 0.994 | S. cerevisiae deletion strains, locus YOL012C, strain htz1 1.39 | S. cerevisiae deletion strains, locus YOL147C, strain pex11, stronger effect = lower value 0.993 | S. cerevisiae deletion strains, locus YOR001W, strain rrp6, stronger effect = lower value 1.02 | S. cerevisiae deletion strains, locus YOR061W, strain CKA2, stronger effect = lower value 1.02 | S. cerevisiae deletion strains, locus YOR069W, strain VPS5, stronger effect = lower value 0.995 | S. cerevisiae deletion strains, locus YOR070C, strain gyp1, stronger effect = lower value 1.02 | S. cerevisiae deletion strains, locus YOR080W, strain dia2, stronger effect = lower value 1.03 | S. cerevisiae deletion strains, locus YOR083W, strain WHI5, stronger effect = lower value 1.01 | S. cerevisiae deletion strains, locus YOR106W, strain vam3, stronger effect = lower value 1.04 | S. cerevisiae deletion strains, locus YOR136W, strain idh2, stronger effect = lower value 0.975 | S. cerevisiae deletion strains, locus YOR144C, strain elg1, stronger effect = lower value 0.999 | S. cerevisiae deletion strains, locus YOR184W, strain ser1, stronger effect = lower value 1.02 | S. cerevisiae deletion strains, locus YOR231W, strain MKK1, stronger effect = lower value 0.987 | S. cerevisiae deletion strains, locus YOR265W, strain rbl2, stronger effect = lower value 1.02 | S. cerevisiae deletion strains, locus YOR270C, strain vph1, stronger effect = lower value 1.07 | S. cerevisiae deletion strains, locus YOR290C, strain snf2, stronger effect = lower value 1.01 | S. cerevisiae deletion strains, locus YOR316C, strain cot1, stronger effect = lower value 0.992 | S. cerevisiae deletion strains, locus YPL051W, strain arl3, stronger effect = lower value 1.03 | S. cerevisiae deletion strains, locus YPL055C, strain LGE1, stronger effect = lower value 1.06 | S. cerevisiae deletion strains, locus YPL078C, strain atp4, stronger effect = lower value 1 | S. cerevisiae deletion strains, locus YPL106C, strain sse1, stronger effect = lower value 1.04 | S. cerevisiae deletion strains, locus YPL240C, strain hsp82, stronger effect = lower value 1.01 | S. cerevisiae deletion strains, locus YPL256C, strain CLN2, stronger effect = lower value 0.991 | S. cerevisiae deletion strains, locus YPR119W, strain clb2, stronger effect = lower value 0.992 | S. cerevisiae deletion strains, locus YPR141C, strain kar3, stronger effect = lower value 1 | S. cerevisiae deletion strains, locus YPR163C, strain tif3, stronger effect = lower value 0.996 | S. cerevisiae deletion strains, locus YPR167C, strain met16, stronger effect = lower value 0.988 | S. cerevisiae deletion strains, strain wtn01, stronger effect = lower value 0.966 | S. cerevisiae strains, strain wild type, stronger effect = lower value 1.03
